The source of these data is PubChem BioAssay (Tox21).

Active and inactive are the calls of the source. Calls follow the shape of the full dose curve.
% is scaled to controls: 0 for no effect and ±100 for the full control effect.

The test in a line: qHTS assay to identify small molecule agonists of the estrogen related receptor (ERR) signaling pathway from Tox21 library (AID 1224849). Also: nearly all actives have a fitted effect of over 15% in size. To be noted: ERR reporter cell line, ONE-Glo luciferase, 18 h; at 92.4 µM (top of the series) unless noted. The text has this:
National Center for Advancing Translational Sciences [NCATS]
NIH Chemical Genomics Center [NCGC]
U.S. Environmental Protection Agency [EPA]
National Institutes of Environmental Health Sciences [NIEHS]
National Toxicology Program [NTP]
Estrogen related receptors (ERRs), the first orphan nuclear receptors discovered, play an important role in the control of cellular energy metabolism. ERRs are required for high-energy production in response to the environmental challenges. ERR-alpha was also identified as an adverse marker for breast cancer progression; ERR-alpha-positive tumors have a poor prognosis. To screen and to identify environmental compounds that perturb the ERR signaling pathways could provide valuable information for potential therapeutic or preventive measures in the treatment of metabolic disease. For identifying ERR agonists, ERR cell line (provided by NTP) has been used to screen Tox21 10K library.
The ERR cells were dispensed at 2,000 cells/5 ul/well in 1536-well white plates using a Multidrop dispenser. After the assay plates were incubated at a 37 C/5% CO2 incubator for 6 hours, 23 nL of compounds dissolved in DMSO, positive and negative controls or DMSO only was transferred to the assay plate by a pin tool. The plates were incubated at 37 C for 18 hours. 4 ul/well of One-Glo reagent was added into the assay plates using a Flying Reagent Dispenser. After 30-minute incubation at room temperature, the luminescence intensity in the plates was measured using a ViewLux plate reader.
For `CC/C=C(\C)C=O`, the activity change, positive = activation was 5.99% (inactive).
The figure for `Cc1cc(C)c(O)c(C(C)(C)C)c1` is 1.52% (inactive); for `SC1CCCCC1` it is 7.84% (inactive); for `CSc1ccc(O)cc1C` it is -0.368% (inactive).
`Cc1ccc(Cl)c(N)c1Cl`: the activity change, positive = activation is -0.961% (inactive).
Next, `O=C1OC2(c3ccccc31)c1ccc(O)c(Br)c1Oc1c2ccc(O)c1Br`: -9.26% (inactive); `CN1CCN(CCCN2c3ccccc3Sc3ccc(C(F)(F)F)cc32)CC1`: -69.1% [at 42.5 µM] (inactive); `Cc1cc(Br)ccc1NC(=O)CCl`: -79.8% (inactive).
In the case of `O=[N+]([O-])c1ccc(O)c2ncccc12`, the activity change, positive = activation was -55.9% [at 42.5 µM] (inactive).
Take `CC(O)(c1ccc(Cl)cc1)c1ccc(Cl)cc1`: the activity change, positive = activation is -43.9% (inactive).
The figure for `NC(=O)c1ccccc1Cl` is 3.13% (inactive); for `CCN(CCC#N)c1ccc(N=Nc2ccc([N+](=O)[O-])cc2)cc1` it is 15.7% (active); for `Cc1c[nH]c(=O)[nH]c1=O` it is 0.0206% (inactive).
Next, `c1ccc2occc2c1`: 3.98% (inactive).
For `COc1cc([C@@H]2c3cc4c(cc3[C@@H](O[C@@H]3O[C@@H]5CO[C@@H](C)O[C@H]5[C@H](O)[C@H]3O)[C@H]3COC(=O)[C@H]23)OCO4)cc(OC)c1O`, the activity change, positive = activation is -61.8% (inactive).
Turning to `CCCCCCCCCCCCCCCCC(C(=O)O)C(O)(CC(=O)O)C(=O)O` (stereo not given), the activity change, positive = activation was -3.01% [at 42.5 µM] (inactive).
`N#CCCOCCC#N`: the activity change, positive = activation was 1.08% (inactive).
The figure for `CCc1c(C)cc(N)c(CC)c1N` is -1.89% (inactive); for `CCCCCN=C(N)N/N=C/c1c[nH]c2ccc(OC)cc12` it is -70.2% [at 42.5 µM] (inactive).
As for `CCCCCCCCCCCCCCCCCCNC(=O)OC1CCN(C(=O)OC[C@H](COC(=O)N(Cc2cccc[n+]2CC)C(=O)c2ccccc2OC)OC)CC1`, the activity change, positive = activation was -55.2% [at 42.5 µM] (inactive).
The figure for `O=C1CCCCCCCCCCCCCC1` is 1.09% (inactive); for `c1ccc(C[P+](c2ccccc2)(c2ccccc2)c2ccccc2)cc1` it is -56.8% (inactive); for `O=C1C=CC(=O)N1c1cccc(N2C(=O)C=CC2=O)c1` it is -72.9% (inactive).
On to `CCCCCCCCc1ccc(Nc2ccc(CCCCCCCC)cc2)cc1`, for which the activity change, positive = activation was -4.1% [at 42.5 µM] (inactive).
In the case of `O=C1c2ccccc2C(=O)c2c(Cl)cccc21`, the activity change, positive = activation is 1.21% [at 42.5 µM] (inactive).
For `Oc1ccc(C2(c3ccc(O)c(C4CCCCC4)c3)CCCCC2)cc1C1CCCCC1`, the activity change, positive = activation is -70.3% (inactive).
With `CO[Si](OC)(c1ccccc1)c1ccccc1`, the activity change, positive = activation is -12.9% (inactive).
Next, `Oc1ccc(Cl)cc1C1CCCC1`: 6.21% (inactive).
Next, `C=C1C(CCl)(CCl)C2(Cl)C(Cl)C(Cl)C1(Cl)C2(Cl)Cl` (stereo not given): -73.9% (inactive); `Cc1ccc(S(=O)(=O)C(I)I)cc1`: -77.2% (inactive); `O=c1[nH]cccc1O`: -37% (inactive).
Consider `CCC1(C)C(=O)N(Cl)C(=O)N1Cl` (stereo not given), for which the activity change, positive = activation was -3.41% (inactive).
As for `COc1cc(/C=C/C(=O)CC(=O)/C=C/c2ccc(O)c(OC)c2)ccc1O`, the activity change, positive = activation was -73.6% (inactive).
The figure for `Clc1cccc(Cl)n1` is 0.024% (inactive).
Next, `Nc1ccc2c(S(=O)(=O)O)cccc2c1S(=O)(=O)O`: -1.51% [at 42.5 µM] (inactive); `O[Si](c1ccccc1)(c1ccccc1)c1ccccc1`: -39.7% (inactive).
Next, `S=C1NC=NC2N=CNC12` (stereo not given): -55.5% (inactive); `Nc1ccc(Oc2cccc(Oc3ccc(N)cc3)c2)cc1`: -57.1% (inactive); `CCCCCCCCSCc1cc(C)c(O)c(CSCCCCCCCC)c1`: 3.09% (inactive).
For `C=CC(=O)O[C@H]1C[C@@H]2CC[C@@]1(C)C2(C)C`, the activity change, positive = activation is 1.18% (inactive).
